Bioassay records as filed in PubChem BioAssay.
Ba/F3 V617F tox: lowers viability of Ba/F3 cells expressing EpoR and JAK2V617F. ATP luminescence. 220,000 tested, 1.1% active. inhibition, % at 5.6 µM;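 active = inhibition above the campaign mean plus 3 SD over all tested compounds, cut at about 24% in these data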;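 note: cytokine-independent growth of Ba/F3 cells driven by EpoR plus mutant JAK2; 0% = DMSO-treated cells and 100% = JAK inhibitor I control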
aSyn 5UTR inh: MLPCN primary screen, SNCA 5' untranslated region. alpha-synuclein 5'UTR reporter, inhibitor activity. inhibition, % (tested at 7.5 µM). 300,000 tested, 0.82% active. AID 1813; in the data active = inhibition above about 60%;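 note: H4 neuroglioblastoma cells stably carrying SNCA 5'UTR luciferase fusion; 0% = DMSO wells and 100% = positive control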
IEC-6 tox-1: IEC-6 cytotoxicity, counter-screen for KLF5 inhibitors; AID 1825; inhibition, % at 5 µM; luminescence viability; 290,000 tested, 0.78% active;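 note: 0% = plate median of test compound wells and 100% = cytotoxic reference compound wells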
BaF3 parental: reduces parental Ba/F3 cell viability, JAK2V617F counter-screen. CellTiter-Glo ATP luminescence. inhibition, % at 5.6 µM. 220,000 tested, 1.1% active. AID 1486;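 active = inhibition above a per-campaign cutoff, the mean inhibition of all tested compounds plus 3 SD, cut at about 27% in these data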;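 note: 0% = DMSO wells and 100% = JAK Inhibitor I control wells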
APP 5UTR inh: APP translation inhibition | 190,000 tested, 0.82% active | inhibition, % at 2 µM | SH-SY5Y APP 5'UTR-luciferase reporter, luminescence;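 active = inhibition above a set limit, derived from the sample mean plus 3 SD, cut at about 45% in these data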
KLF5 inh: inhibitors of KLF5 expression. inhibition, % at 5 µM. DLD-1 KLF5 promoter-luciferase reporter, luminescence. 290,000 tested, 0.23% active. AID 1700;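 active = inhibition above a per-plate limit of that plate's mean compound inhibition plus 3 SD, cut at about 60% in these data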;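 note: 0% = DMSO wells and 100% = LY294002 at 200 µM; higher means less KLF5 promoter-driven luciferase light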
KLF5 confirm: KLF5 inhibition, confirmation assay | shares compounds with KLF5 inh | DLD-1 KLF5 promoter firefly luciferase reporter, luminescence | inhibition, % at 4 µM | 610 tested, 79% active | AID 1834;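 active = inhibition above a set limit taken from the earlier primary screen, cut at about 63% in these data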;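 note: 0% = DMSO wells and 100% = LY294002 at 200 µM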
IEC-6 tox-2: counter-screen for KLF5 inhibitors: cytotoxicity in rat IEC-6 cells. shares compounds with KLF5 inh. 610 tested, 56% active. inhibition, % at 4 µM. IEC-6 rat intestinal cells, viability luminescence. AID 1905; in the data active = inhibition above about 23%;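 note: cells exposed to compounds for 48 hours before viability read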
IEC-6 cytotox cf: confirmation of cytotoxic compounds in rat IEC-6 intestinal epithelial cells; AID 1907; 1,900 tested, 63% active; shares compounds with IEC-6 tox-1; inhibition, % at 5 µM; IEC-6 rat intestinal epithelial viability, luminescence;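 note: 0% = vehicle and 100% = reference cytotoxic drug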
* = called active by the depositor; ? = inconclusive; · = no result shown. Compounds with a hit are over-represented: about 2.2% of the library has one in this group of screens. Cut-off read from the data, not from the text of the source, unless noted: active = inhibition above about 22%; inactive = the rest.

SMILES	Ba/F3 V617F tox	aSyn 5UTR inh	IEC-6 tox-1	BaF3 parental	APP 5UTR inh	KLF5 inh	KLF5 confirm	IEC-6 tox-2	others
COc1ccc(-c2nn(-c3ccccc3)cc2/C=N/NC(N)=S)cc1OC	82*	90*	72*	82*	95*	69*	71*	59*	IEC-6 cytotox cf=62*
CCOc1ccc2c(c1)sc(N)[n+]2Cc1cc(C)cc2cccnc12	86*	55	76*	80*	94*	76*	73*	67*
CC(/C=N/NC(=O)c1nnn(-c2nonc2N)c1CN1CCCCC1)c1ccccc1 (stereo unspecified)	·	14	·	·	·	·	·	·
COc1ccc(OC)c(N/C=C/C(=O)c2ccccc2)c1	·	83*	4	·	·	70*	76*	2
COC(=O)c1ccc(C)c(NS(=O)(=O)c2ccc3c(c2)OCCO3)c1	75*	94*	80*	55*	93*	82*	76*	56*	IEC-6 cytotox cf=54*
COC(=O)c1ccccc1Sc1ncnc2onc(C)c12	4	7	5	5	-10	1	·	·
CCCC1=Nc2cc(C(=O)NCCCOC(C)C)ccc2Sc2ccccc21	7	11	5	11	2	62*	16	19
COc1ccc(/C=N/NC(=O)COc2ccccc2-c2ccccc2)cc1	76*	70*	79*	76*	96*	65*	77*	54*	IEC-6 cytotox cf=56*
CCCCCCCCCCn1ccc(=N)cc1	99*	106*	66*	100*	·	86*	70*	62*	IEC-6 cytotox cf=72*
CC(C)CC(=O)NC(c1cccs1)c1ccc2cccnc2c1O (stereo unspecified)	65*	74*	12	75*	82*	77*	86*	50*
Cc1c(C(=O)OCc2ccccc2)[nH]c2c1C(=O)CC(c1ccco1)C2 (stereo unspecified)	68*	34	81*	73*	94*	77*	80*	56*	IEC-6 cytotox cf=52*
CCOc1ccc(C(=O)c2cc([N+](=O)[O-])ccc2N2CCOCC2)cc1	97*	79*	92*	96*	94*	89*	95*	86*	IEC-6 cytotox cf=82*
CN(C)c1nc2c(c(=O)[nH]c(=O)n2C)n1CCCc1ccccc1	·	29	5	·	·	-27	·	·
Oc1ccc(N=Nc2ccccc2C(F)(F)F)c2cccnc12	·	72*	45*	·	·	63*	86*	8	IEC-6 cytotox cf=14
O=c1[nH]c(=O)n([C@H]2C[C@H](O)[C@@H](CO)O2)cc1F	100*	80*	94*	97*	69*	62*	45	87*
Cc1cc(=O)[nH]c(N=N/C(=N/Nc2ccc(O)cc2)c2ccccc2)n1	-3	-100	3	1	-91	-94	·	·
Cc1cccc(N(C)S(=O)(=O)c2ccc(-c3cc(C)no3)s2)c1	·	88*	78*	·	·	74*	74*	55*	IEC-6 cytotox cf=53*
CCCCCCCCn1ccc(=N)cc1	99*	62*	43*	90*	·	68*	53	48*	IEC-6 cytotox cf=43*
Cc1ccc(Sc2c(CO)c(-c3ccccc3)nn2C)cc1	80*	-86	86*	82*	95*	72*	84*	56*
Cc1cc(C)n2nc(CC(=O)NNC(=O)c3ccccc3Cl)nc2n1	·	16	-2	·	·	3	·	·
COc1ccc(NC(=O)CSCC(=O)Oc2c(OC)cccc2OC)cc1	·	2	·	·	·	·	·	·
Cn1c2c(c(=O)n(C)c1=O)C(C(F)(F)F)(C(F)(F)F)N=C(c1ccc(Cl)cc1)N2	95*	99*	37*	86*	51*	81*	84*	57*	IEC-6 cytotox cf=92*
Cc1nn2cc(-c3ccccc3)nc2s1	4	-21	5	7	-114	-65	·	·
COc1cccc(N2CCN(C(=O)c3ccc(CS(=O)c4ccccc4Cl)o3)CC2)c1 (stereo unspecified)	·	110*	90*	·	·	74*	84*	62*	IEC-6 cytotox cf=60*
Clc1ccc2c(c1)C(C1=NCCN1)c1ccccc1CS2 (stereo unspecified)	76*	79*	66*	70*	97*	80*	90*	46*
SMILES	Ba/F3 V617F tox	aSyn 5UTR inh	IEC-6 tox-1	BaF3 parental	APP 5UTR inh	KLF5 inh	KLF5 confirm	IEC-6 tox-2	others
COc1cc(/C=C/c2nc3ccccc3s2)cc(OC)c1O	-2	-69	2	-4	-129	-37	·	·
CCCC(=O)NC(c1ccco1)c1cc(Cl)c2cccnc2c1O (stereo unspecified)	7	40	5	4	4	-17	·	·
C=C(C)COc1ccc(-c2n[nH]c(C)c2-c2ccc(OC)c(OC)c2)c(O)c1	78*	49	75*	76*	·	63*	70*	28*	IEC-6 cytotox cf=49*
NC(=O)c1cc([N+](=O)[O-])ccc1NCCN1C(=O)c2ccccc2C1=O	1	-7	-5	3	14	-21	·	·
COc1ccc(C(=O)c2cc([N+](=O)[O-])ccc2N2CCOCC2)cc1	92*	?	85*	94*	93*	77*	83*	66*	IEC-6 cytotox cf=64*
CC(=O)Nc1sc2c(c1-c1nc3ccccc3s1)CCN(C(C)C)C2	95*	·	99*	73*	70*	62*	62*	23*	IEC-6 cytotox cf=29*
Cc1nc(N/N=C/c2ccccn2)sc1C	19	·	3	14	5	79*	78*	7
O=C(Nc1ccc(N2CCCCCC2)cc1)c1ccccc1Cl	9	-252	11	3	-107	-139	·	·
COc1cccc(C(NC(C)=O)c2ccc3cccnc3c2O)c1 (stereo unspecified)	·	72*	99*	·	·	91*	97*	81*	IEC-6 cytotox cf=75*
COc1ccccc1NC(=O)c1coc(=O)c(Br)c1	2	-63	3	-1	·	-10	·	·
COc1ccc(OC)c(NS(=O)(=O)c2ccc(N3CCCC3=O)cc2)c1	79*	111*	88*	81*	96*	83*	83*	62*	IEC-6 cytotox cf=53*
COc1cc(CCC(=O)OCC(=O)Nc2ccc(F)c(F)c2F)cc(OC)c1OC	·	-2	-10	·	·	1	·	·
COc1ccc(CC(=O)Nc2cccc3c2CCCC3)cc1	·	8	4	·	·	-3	·	·
COc1ccc(C(=O)/C=C/N(C)C)cc1OC	5	·	-2	5	8	15	·	·
CCCC(=O)NC(c1ccc(C)cc1)c1ccc2cccnc2c1O (stereo unspecified)	·	58	55*	·	·	99*	87*	75*	IEC-6 cytotox cf=83*
CCc1cccc(OCC(=O)Nc2cc(S(=O)(=O)N3CCOCC3)ccc2N2CCCC2)c1	·	-20	-6	·	·	-13	·	·
COC(=O)c1c(NC(=O)c2ccccc2)sc2c1CC(C)(C)NC2(C)C	1	4	3	1	10	-17	·	·
